A selection: hits, their analogues and other compounds. The true share with any hit is near 19%.
Cycloheximide cs: counter-screen hit for Shiga toxin inhibitors, cycloheximide. cell reporter, cycloheximide protein synthesis inhibition counterscreen. max response, %. 300,000 compounds, 12% hits. AID 2314; in the data active = max response mostly above about 13%, no sharp cut-off; inactive = mostly below about 14%; note: read at 38.3 µM for the half of the compounds with a filed dose; 0% is about no effect
Pf growth 48h: P. falciparum growth inhibition at 48 hours (one generation). P. falciparum luciferase growth in erythrocytes, 48 h. Potency, µM (series often up to 28.7 µM), without a hit: at the top dose activity change, negative = inhibition, hits mostly inhibitors. 310,000 compounds, 5.9% hits. AID 504832; note: potency is the fitted concentration of half-maximal effect; % is set by controls: 0 for no effect and ±100 for the full control effect
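Growth was read as firefly luciferase luminescence after a 48 h, 37 C, 5% CO2 exposure of compounds to reporter-bearing P. falciparum cultures (0.1% parasitemia, 2% hematocrit final) in Albumax-supplemented RPMI 1640.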
Pf growth 96h: P. falciparum growth inhibition at 96 hours; P. falciparum luciferase reporter growth, 96 h; Potency, µM (titrated, usually from 28.7 µM), for inactives: top-dose activity change, negative = inhibition, hits mostly inhibitors; 320,000 compounds, 6.9% hits; AID 504834; note: potency is the fitted concentration of half-maximal effect; % is set by controls: 0 for no effect and ±100 for the full control effect
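Compounds incubated with erythrocytes infected by luciferase-expressing P. falciparum (2% hematocrit, 0.05% parasitemia final) for 96 hours, 37 C in 5% CO2. Growth inhibition scored as decreased luciferase luminescence.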
LASV entry inh: blocks Lassa virus binding to or entry into cells; Lassa virus pseudotype entry inhibition, cell reporter; Potency, µM (titrated, usually from 37.9 µM), inactives show at the top dose activity change, negative = inhibition, hits mostly inhibitors; 300,000 compounds, 1.2% hits; AID 540256; calls by dose curve; tested in HEK293 cells; note: potency is the fitted concentration of half-maximal effect; % is set by controls: 0 for no effect and ±100 for the full control effect; nearly all actives have a fitted effect of over 50% in size
Shiga toxin inh: Shiga toxin inhibition; Vero cells, Shiga toxin protein synthesis inhibition reporter; inhibition, % at 38.7 µM; 290,000 compounds, 9.2% hits; AID 2315; in the data active = inhibition mostly above about 28%, no sharp cut-off; inactive = mostly below about 43%; note: 0% is about no effect
MARV entry inh: Marburg virus entry inhibition. Marburg virus pseudotyped entry inhibition, cell reporter. Potency, µM (titrated, usually from 37.8 µM), without a hit: top-dose activity change, negative = inhibition, most hits filed as inhibitors. 300,000 compounds, 1.8% hits; calls by dose curve; tested in HEK293 cells; note: potency is the fitted concentration of half-maximal effect; % is set by controls: 0 for no effect and ±100 for the full control effect
* hit, by the source's call; i = inactive; ? = inconclusive; / = no result given; [ ] = another dose, or the depositor's remark. Unless noted, calls come from the whole dose curve; as a rule, active = well fitted inhibition curve with a large enough effect; inconclusive = small, poorly fitted or top-dose-only effect, or another doubt; inactive = no such curve, though single readings can be large or run the other way.

SMILES	Cycloheximide cs	Pf growth 48h	Pf growth 96h	LASV entry inh	Shiga toxin inh	MARV entry inh
CCn1c(C(=O)NCc2ccccc2OC)cc2sccc21	/	/	/	/	/	6.4%[46.1 µM]
COC(=O)c1ccc(-c2nc(O)c(C)s2)cc1	-0.2	10.4%	17.6%	22.9%[46.1 µM]	28.1	1.8%[46.1 µM]
COc1cc(NC(=O)Cn2cc(S(=O)(=O)N3CCC(C)CC3)c3ccccc3c2=O)cc(OC)c1OC	/	/	/	-26.3%[46.1 µM]	/	10µM*
O=C1/C(=C/Nc2ccc3c(c2)OCO3)CCc2ccccc21	15.4	/	-96.6%	1.41µM*	5.9	?
COC(=O)C1=C(c2ccc(OCc3ccccc3)cc2)C[C@@H]2CC[C@H]1N2C(=O)NCc1ccccc1	/	7.38µM*	?	/	/	/
CCOc1cc(C2CC(=O)c3c(ccc4ccccc34)N2)ccc1O (stereo not drawn)	-2.0	0.6%	1.04µM*	?	-17.1	-1.3%
CCOC(=O)c1ccc(NC(=O)CCc2nnc3ccc(N4CCCC4)nn23)cc1	0.8	-19.3%	2.8%	/	-9.7	/
COc1ccc(CCC(=O)Nc2ncc(C)s2)cc1	16.9*	15.1%	12.6%	/	35.3*	4.1%
CC1(C)Cc2nc3sc4c(=O)n(CC(N)=O)cnc4c3cc2CO1	10.8	48.9%	73.6%	1.9%	24.2	26.9%
COc1cccc(C(=O)CSc2nccn2C)c1	31.1*	76.7%	11.7µM*	11.8%[46.1 µM]	96.6*	?
COc1c(O)ccc(/C=N/NC(=O)c2ccc3c(c2)OCCO3)c1[N+](=O)[O-]	21.3*	197.6%	147.3%	?	51.9*	?
N=c1c(C(=O)NC2CCCCC2)cc2c(=O)n3ccccc3nc2n1Cc1ccc(F)cc1	-5.3	2.08µM*	?	/	3.5	/
CCc1sc(N)nc1-c1ccccc1	10.9	-1.2%	?	20.5%	-3.0	11.9%
Cc1ccc2nc(-c3ccccc3)cc(C(=O)NNC(=O)c3csc(N4CCOCC4)n3)c2c1	/	-11.2%	?	-10.5%	/	?
C=CCn1c(O)c(N=Nc2ccccc2C)c2ccccc21	-0.4	-0.7%	42.6%	-17.0%[46.1 µM]	-10.8	-6.9%
CC(Oc1ccccc1)C(=O)Nc1ccc(S(=O)(=O)Nc2nccs2)cc1 (stereo not drawn)	-4.4	-6.6%	1.8%	?	-15.7	?
CCOc1ccc(N(CC(=O)Nc2ccc3c(c2)OCCO3)S(=O)(=O)c2c(C)noc2C)cc1	-4.0	/	10.4µM*	/	3.0	-0.6%
Cc1ccc(-n2ncc3c(NNC(=O)Cc4ccccc4)ncnc32)cc1	13.6*	31.9%	16.6%	-20.0%	21.0	9.2%
Cc1ccc(NC(=O)c2nc3nccc(C)n3n2)c(C)c1	30.4*	175.9%	195.5%	-0.5%[46.1 µM]	79.9*	?
O=C(NCc1ccc2c(c1)OCO2)c1ccc(CSCc2ccc(Cl)cc2)o1	-3.5	3.6%	-57.1%	-12.2%	11.5	8.4%
CC1(C(=O)N2CC3(CC(c4cccc(NC(=O)COc5ccc(Cl)cc5)c4)=NO3)C[C@@H]2C(N)=O)CC1 (stereo partly drawn)	-2.3	13.1µM*	?	/	-7.2	/
CCOc1ccccc1NC(=O)C(CC(C)C)NS(=O)(=O)c1ccc2c(c1)CCN2C(C)=O (stereo not drawn)	/	/	/	-23.0%[46.1 µM]	/	?
COc1ccccc1NC(=O)COc1ccc(CO)cc1Cl	32.2*	170.3%	/	11.3%	56.5*	28.8%
O=C(Nc1ccccc1)OCCNC1CCCCC1	/	/	/	1.7%[46.1 µM]	/	1.5%
CC(=O)Nc1ccc(NC(=O)c2ccc(COc3ccccc3)cc2)cc1	-1.1	7.0%	5.5%	/	21.2	/
SMILES	Cycloheximide cs	Pf growth 48h	Pf growth 96h	LASV entry inh	Shiga toxin inh	MARV entry inh
COCCCNC(=O)C1CCC(=O)N1Cc1ccccc1Cl (stereo not drawn)	-0.8	23.7%	11.7µM*	-0.8%	-9.2	13.5%
CCOc1ccccc1C(=O)Nc1nnc(COC)s1	20.6*	12.9%	-21.5%	20.6%[46.1 µM]	21.8	-13.1%
COc1ccc(CNc2ccc(-c3ccccc3OC)nn2)cc1	21.9*	-4.9%	?	-2.3%	25.7	2.7%
Cc1ccnc(N=Cc2nc(-c3ccccc3Br)oc2O)c1	26.6*	i	-1.0%	/	117.9*	/
O=C(O)c1cc([N+](=O)[O-])cc([N+](=O)[O-])c1O	-3.2	/	/	/	-5.1	/
Cc1ccc(OCCNC(=O)Cc2ccc(S(=O)(=O)N3CCOCC3)s2)cc1	0.6	?	-73.6%	-4.3%	-7.8	2.5%
CNCCc1ccccc1	-7.0	1.5%	-26.2%	/	-6.8	/
CC(C(=O)Nc1ccc([N+](=O)[O-])cc1)N1CCN(C/C=C/c2ccccc2)CC1 (stereo not drawn)	-1.3	-14.6%	?	7.6%	-11.6	12.6µM*
COc1cccc(OCCn2cc(C(C)=O)c3ccccc32)c1	12.5	9.28µM*	?	-2.0%	/	?
Cc1c(NCc2nc3ccccc3[nH]2)c(=O)n(-c2ccccc2)n1C	28.8*	21.4%	13.1µM*	14.1%	56.6	12.8%
Cc1ccc(N=Cc2ccc[nH]2)c(O)c1	43.9*	-146.7%	?	-4.0%	98.4*	15.0%
CN(CC(=O)NCc1ccccc1Cl)S(=O)(=O)c1ccc2c(c1)n(C)c(=O)c(=O)n2C	0.7	?	-6.4%	/	-7.0	/
CCCN1CCC(=O)N([C@H](CSc2ccc(C)cc2)c2ccccc2)CC1	22.6*	?	?	/	46.1*	/
C=CCn1c(SCC(=O)Nc2ccccc2C)nc(O)cc1=O	-7.0	?	71.9%	0.2%[46.1 µM]	-10.7	10.3%[46.1 µM]
COc1cccc(N=CC=C2OC(C)(C)C(C)(C)O2)c1	49.4*	?	123.6%	-1.1%[46.1 µM]	87.5*	-0.2%[46.1 µM]
Cc1[nH]n(C(N)=S)c(=O)c1N=Nc1cc(C(F)(F)F)ccc1Cl	-5.5	2.2%	?	?	1.4	?
Cc1ccc(Nc2nc(/N=C/N(C)C)n[nH]2)cc1C	51.0*	i	145.2%	6.6%	85.9*	24.4%
COc1ccc(S(=O)(=O)N2CCCCC2)cc1NC(=O)CCNC(=O)c1ccco1	/	9.28µM*	?	3.7%	/	6.8%
Cc1cc(=O)oc2c(C)c(OCC(=O)N3CCC(C(=O)O)(c4ccccc4)CC3)ccc12	-2.8	14.7%	-3.3%	/	-7.1	/
CN1CCN(C(=O)C2CC(c3c(F)cccc3Cl)=NO2)CC1 (stereo not drawn)	10.2*	14.0%	/	16.1%	15.3	0.4%
COc1cc(C2NC(=O)c3c(sc4c3CCN(C)C4)N2)cc(Br)c1OC(=O)c1ccc(C)cc1 (stereo not drawn)	/	/	/	4.0%[46.1 µM]	/	/
COc1ccc(C(=O)NC(=S)Nc2ccccc2[N+](=O)[O-])cc1OC	-1.4	-1.6%	-7.4%	6.6%	5.1	?
O=S1(=O)C=C(Oc2ccc(F)cc2)c2ccccc21	10.9*	3.2%	75.2%	-0.4%	26.7*	-13.4%
O=C(/C=C\c1ccc2c(c1)OCO2)NC1CC(=O)N(c2ccc(Cl)cc2)C1 (stereo not drawn)	/	/	/	6.0%[46.1 µM]	/	/

Source: PubChem BioAssay (National Center for Advancing Translational Sciences (NCATS))
